Measured values as given in PubChem BioAssay (NCATS).
Inconclusive results are not listed. Activity calls are given as the source filed them. Unless noted, calls follow the shape of the dose curve; as a rule, active = well fitted curve in either direction with a large enough effect (not every such curve was filed as active); inconclusive = small, poorly fitted or top-dose-only effect, or another doubt; inactive = flat fitted curve, though single readings scatter.

What was measured:
[1] = tested on: HIV-1 nucleocapsid protein NCp7 (binding to TG oligonucleotide); assay: HIV Nucleocapsid (AID 346; call rule not given here;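 also: potency is read from the fitted curve at half-maximal effect; potency is for inhibitors that block NC binding and lower polarization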); conditions: HIV-1 NC / fluorescein-TGTGTGTG probe, fluorescence polarization
Summary of the method: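 NCp7 100 nM + fluorescein TG4xF 10 nM; Hepes pH 7.5/250mM NaCl/1uM ZnCl2/0.004% PEG 20000; 1 hr RT; FP, 45 s exposure; oligo-only wells as negative control.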

[2] = target: Lysosomal acid glucosylceramidase (Homo sapiens) (UniProt P04062); assay: Glucocerebrosidase-p2 (AID 348; in the data active = potency below about 10 µM; also: potency is read from the fitted curve at half-maximal effect); conditions: purified GBA, blue fluorogenic substrate, 40 min
Chain of Lysosomal acid glucosylceramidase (Homo sapiens) (P04062 whole entry, looked up): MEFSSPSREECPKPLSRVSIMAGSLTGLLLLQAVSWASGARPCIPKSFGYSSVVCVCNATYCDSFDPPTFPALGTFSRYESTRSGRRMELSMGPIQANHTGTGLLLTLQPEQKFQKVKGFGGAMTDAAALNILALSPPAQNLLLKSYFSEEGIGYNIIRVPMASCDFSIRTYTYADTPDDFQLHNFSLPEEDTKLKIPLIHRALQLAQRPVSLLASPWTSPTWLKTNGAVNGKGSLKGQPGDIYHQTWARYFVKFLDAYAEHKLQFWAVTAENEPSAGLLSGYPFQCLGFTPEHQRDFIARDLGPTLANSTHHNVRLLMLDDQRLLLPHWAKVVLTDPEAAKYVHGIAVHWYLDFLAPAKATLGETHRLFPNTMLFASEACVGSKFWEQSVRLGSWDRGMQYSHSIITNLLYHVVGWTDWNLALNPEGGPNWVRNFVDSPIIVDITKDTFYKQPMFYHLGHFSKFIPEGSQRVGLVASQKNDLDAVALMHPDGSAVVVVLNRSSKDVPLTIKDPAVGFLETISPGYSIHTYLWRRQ
Summary of the method: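 Compounds titrated from 0.6 nM upwards against 0.2 nM enzyme in pH 5.9 citric acid/KH2PO4, taurocholate, tween-20; blue fluorogenic substrate 80 uM, 40 min room temperature, stopped and read Ex 365/Em 440 for AC50.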

[3] = AP1 Signaling Pathway (AID 357); conditions: ME-180 AP-1-bla reporter, EGF-induced, beta-lactamase ratio, 5 h; series mostly up to 17.2 µM; also: % is scaled to controls: 0 for no effect and ±100 for the full control effect
Summary of the method: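 ME-180 cells with beta-lactamase reporter under AP-1 response element, stimulated with EC50 EGF; compounds tested in titration series, 5 h at 37 °C. CCF4 substrate added 2.5 h at room temperature; 460/530 nm emission ratio gave %activity and AC50.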

[4] = NFAT Signaling Pathway (AID 444); conditions: Jurkat NFAT-bla M1, carbachol, beta-lactamase ratio, 5 h; at 7.69 µM (top of the series);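 also: carbachol stimulus at about its EC50 of 1 µM final; % is scaled to controls: 0 for no effect and ±100 for the full control effect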
Summary of the method: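 Jurkat cells with NFAT-driven β-lactamase reporter and co-expressed M1 receptor, stimulated with carbachol (final 1 uM, ~EC50), compound titration, 5 h at 37 °C. CCF4 loaded 1 h at RT; 460/530 nm ratio gave %activity and AC50.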

[5] = Stat Signaling Pathway (AID 446); conditions: ME-180 SIE beta-lactamase reporter, IL-6 stimulated, 5 h; series mostly up to 17.2 µM;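 also: ME-180 cervical cancer cells given 40 pM IL-6 alongside compound; SIE-controlled beta-lactamase reporter measured as 460/530 nm FRET emission ratio; % is scaled to controls: 0 for no effect and ±100 for the full control effect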
Summary of the method: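 Reporter line: ME-180 cervical carcinoma, SIE-beta-lactamase. Treatment: compound with 40 pM IL-6, 5 hrs, 37 C, in low-serum OPTI-MEM with 10 mM HEPES pH 7.3. Detection: 460/530 nm fluorescence.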

[6] = target: Glucocorticoid receptor (Homo sapiens) (UniProt P04150); assay: GR-EFC Redistribution (AID 451; calls by dose curve; also: potency is read from the fitted curve at half-maximal effect); conditions: CHO-K1 GR-EFC translocation, beta-gal luminescence, 2 h
Chain of Glucocorticoid receptor (Homo sapiens) (P04150 whole entry, looked up, the tested form may be a part): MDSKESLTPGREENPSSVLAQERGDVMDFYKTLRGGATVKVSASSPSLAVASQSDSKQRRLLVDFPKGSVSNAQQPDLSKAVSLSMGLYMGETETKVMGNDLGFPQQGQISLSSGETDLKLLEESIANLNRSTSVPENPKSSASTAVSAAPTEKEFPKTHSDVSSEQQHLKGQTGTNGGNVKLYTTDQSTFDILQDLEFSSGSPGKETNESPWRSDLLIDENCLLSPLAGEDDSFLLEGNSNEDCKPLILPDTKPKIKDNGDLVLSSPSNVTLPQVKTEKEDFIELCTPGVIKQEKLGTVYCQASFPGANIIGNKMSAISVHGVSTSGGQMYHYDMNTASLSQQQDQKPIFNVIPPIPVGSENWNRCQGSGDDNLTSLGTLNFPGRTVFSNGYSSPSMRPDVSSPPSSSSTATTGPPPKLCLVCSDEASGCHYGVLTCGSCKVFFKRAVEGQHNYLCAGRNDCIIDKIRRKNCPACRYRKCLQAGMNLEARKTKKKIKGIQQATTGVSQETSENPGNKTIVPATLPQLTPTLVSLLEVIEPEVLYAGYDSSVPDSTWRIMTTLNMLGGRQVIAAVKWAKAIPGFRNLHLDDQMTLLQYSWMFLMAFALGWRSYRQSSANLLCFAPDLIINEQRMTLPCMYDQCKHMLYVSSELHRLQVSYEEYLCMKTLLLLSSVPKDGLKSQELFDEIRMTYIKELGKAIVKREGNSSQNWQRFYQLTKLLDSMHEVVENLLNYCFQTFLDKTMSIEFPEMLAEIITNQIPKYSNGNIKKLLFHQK
Summary of the method: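 CHO-K1 cells expressing nuclear EA and GR-ED fragments of b-gal; compounds titrated up to 46 uM final, 2 h at 37 C. GR nuclear translocation read as complemented b-gal luminescence after 1 h RT detection.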

[7] = target: Mitogen-activated protein kinase 10 (Mus musculus) (UniProt Q61831); assay: JNK3 AlphaScreen Assay (AID 530); conditions: JNK3 lysate, c-Jun phosphorylation; series mostly up to 57.1 µM;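 also: kinase came from lysate of stimulated human HepG2 cells; signal reports phosphorylation of biotinylated GST-cJun 1-79 at Ser73 with 10 µM ATP; % is scaled to controls: 0 for no effect and ±100 for the full control effect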
Summary of the method: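 Pre-activated (IL-1β/TNFα) JNK3 in HepG2 lysates phosphorylates biotin-GST-cJun(1-79), 10 uM ATP; anti-phospho-cJun(Ser73) AlphaScreen read at room temperature, pH 7.6 Tris buffer. Compounds pre-incubated 15 min as titrations.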

[8] = qHTS Assay for Lipid Storage Modulators (AID 1519; calls by dose curve); conditions: Drosophila S3 cells, BODIPY lipid droplet/cell ratio, laser cytometry, cells loaded with oleic acid; for activity change, negative = inhibition: at 57.5 µM (top of the series)
Summary of the method: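 Cells seeded at 5,000 per well were treated with compounds over a concentration series and loaded with oleic acid (400 uM, as added). Lipid droplet fluorescence (488 nm excitation, 500-530 nm channel) was read by laser-scanning cytometry and normalized to 20 uM Triacsin C.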

[9] = Primary qHTS for small molecule stabilizers of the endoplasmic reticulum resident proteome: Secreted ER Calcium Modulated Protein (SERCaMP) assay (AID 1508630; active = well fitted curve in the direction sought with a large enough effect; an effect the other way counts as inactive or inconclusive; also: % is scaled to controls: 0 for no effect and ±100 for the full control effect); conditions: SH-SY5Y GLuc-SERCaMP (Gaussia luciferase released on ER calcium loss) secretion, thapsigargin, luminescence; series mostly up to 38.4 µM
Summary of the method: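 GLuc-SERCaMP-expressing SH-SY5Y cells, pretreated 16 h with compound, are challenged with thapsigargin to empty ER calcium stores; after 4 h, coelenterazine is added directly to the medium and luminescence is imaged.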

[10] = target: 3',5'-cyclic-AMP phosphodiesterase 4B (Homo sapiens) (UniProt Q07343); assay: qHTS Assay for Inhibitors of PDE-IV (AID 607; active = well fitted activation curve with a large enough effect in the main read-out, with a control signal flat, not every such curve was filed as active; also: % of control where 0% means no effect); conditions: HEK293 ACTOne CNG channel cells, membrane potential fluorescence; series mostly up to 22.9 µM
Chain of 3',5'-cyclic-AMP phosphodiesterase 4B (Homo sapiens) (Q07343 whole entry, looked up): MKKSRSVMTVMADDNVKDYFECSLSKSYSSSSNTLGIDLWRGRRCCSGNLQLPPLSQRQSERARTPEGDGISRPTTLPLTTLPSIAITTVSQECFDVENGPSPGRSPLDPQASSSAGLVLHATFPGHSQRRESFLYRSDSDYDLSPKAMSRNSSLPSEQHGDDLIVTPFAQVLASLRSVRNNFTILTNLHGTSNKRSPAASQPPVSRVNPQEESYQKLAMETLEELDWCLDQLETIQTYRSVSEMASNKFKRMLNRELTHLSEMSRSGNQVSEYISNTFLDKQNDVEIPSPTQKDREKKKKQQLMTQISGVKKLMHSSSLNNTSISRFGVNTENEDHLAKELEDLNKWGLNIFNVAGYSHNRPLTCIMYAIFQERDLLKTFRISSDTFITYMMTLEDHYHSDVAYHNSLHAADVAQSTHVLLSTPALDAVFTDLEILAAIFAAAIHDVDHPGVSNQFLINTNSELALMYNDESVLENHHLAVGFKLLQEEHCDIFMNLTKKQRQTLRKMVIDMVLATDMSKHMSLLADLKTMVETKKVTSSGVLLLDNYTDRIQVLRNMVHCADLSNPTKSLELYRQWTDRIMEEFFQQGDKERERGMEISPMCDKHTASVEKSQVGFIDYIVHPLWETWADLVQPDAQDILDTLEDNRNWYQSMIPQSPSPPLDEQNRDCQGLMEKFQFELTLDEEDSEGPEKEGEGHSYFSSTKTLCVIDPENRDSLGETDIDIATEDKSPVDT
Summary of the method: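 Cell-based read-out of cAMP via a modified cyclic nucleotide-gated channel and membrane potential dye (535/590 nm) in HEK293 cells expressing PDE4 endogenously. Compounds tested up to 22.9 uM final; 100 uM RO 20-1724 reference.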

[11] = target: Cytochrome P450 1A2 (Homo sapiens) (UniProt P05177); assay: p450-cyp1a2 (AID 410; calls by dose curve; also: potency is read from the fitted curve at half-maximal effect;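 as to activity change, negative = inhibition: -100% = full effect of reference inhibitor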); conditions: recombinant CYP1A2, luciferin-ME demethylation, luminescence; series mostly up to 25.6 µM
Chain of Cytochrome P450 1A2 (Homo sapiens) (P05177 whole entry, looked up): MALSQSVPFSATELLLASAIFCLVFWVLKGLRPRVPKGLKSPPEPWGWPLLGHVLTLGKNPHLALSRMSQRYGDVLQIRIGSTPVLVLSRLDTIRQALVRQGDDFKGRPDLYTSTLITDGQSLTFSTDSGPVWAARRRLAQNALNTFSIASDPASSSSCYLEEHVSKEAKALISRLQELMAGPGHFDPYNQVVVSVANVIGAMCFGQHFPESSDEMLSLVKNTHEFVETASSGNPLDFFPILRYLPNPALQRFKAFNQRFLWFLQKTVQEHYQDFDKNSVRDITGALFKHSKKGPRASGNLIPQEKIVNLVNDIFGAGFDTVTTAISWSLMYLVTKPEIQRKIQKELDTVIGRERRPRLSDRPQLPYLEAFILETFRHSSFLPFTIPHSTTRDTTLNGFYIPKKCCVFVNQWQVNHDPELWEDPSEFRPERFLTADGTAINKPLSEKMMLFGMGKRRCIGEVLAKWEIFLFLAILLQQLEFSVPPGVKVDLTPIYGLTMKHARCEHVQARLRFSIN
Summary of the method: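 20nM CYP1A2 with 100uM Luciferin-ME (at Km) in 100mM KPO4; compound preincubated 10 min, NADPH regeneration added, 60 min at room temperature. Luciferin quantified by luminescence after detection reagent; normalized to 57 uM furafylline.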

[12] = target: Cytochrome P450 3A4 (Homo sapiens) (UniProt P08684); assay: qHTS Assay for Activators of Cytochrome P450 3A4 (AID 885; active = well fitted curve in the direction sought with a large enough effect; an effect the other way counts as inactive or inconclusive; also: nearly all actives have a fitted effect of over 65% in size; also: potency is read from the fitted curve at half-maximal effect); conditions: recombinant CYP3A4, Luciferin-PPXE luminescence, 60 min; series mostly up to 57.1 µM
Chain of Cytochrome P450 3A4 (Homo sapiens) (P08684 whole entry, looked up): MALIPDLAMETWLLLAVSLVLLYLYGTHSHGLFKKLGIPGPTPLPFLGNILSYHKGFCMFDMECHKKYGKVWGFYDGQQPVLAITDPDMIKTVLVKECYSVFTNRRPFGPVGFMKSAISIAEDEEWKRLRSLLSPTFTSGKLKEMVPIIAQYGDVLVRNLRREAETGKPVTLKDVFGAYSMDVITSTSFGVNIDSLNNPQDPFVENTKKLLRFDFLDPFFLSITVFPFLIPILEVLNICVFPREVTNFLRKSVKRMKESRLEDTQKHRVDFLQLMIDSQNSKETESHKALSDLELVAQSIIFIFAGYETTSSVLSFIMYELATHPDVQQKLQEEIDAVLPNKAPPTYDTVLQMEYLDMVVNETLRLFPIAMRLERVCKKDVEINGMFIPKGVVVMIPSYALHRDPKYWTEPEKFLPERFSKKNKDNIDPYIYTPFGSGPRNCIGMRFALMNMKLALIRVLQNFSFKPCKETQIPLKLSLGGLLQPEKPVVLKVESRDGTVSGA
Summary of the method: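 Signal was normalized against complete inhibition by 57 uM ketoconazole. The reaction used 20nM CYP3A4 with 25uM Luciferin-PPXE, 10-min compound preincubation and a 60-min NADPH-supported step at RT.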

[13] = target: Cytochrome P450 2D6 (Homo sapiens) (UniProt P10635); assay: qHTS Assay for Inhibitors and Substrates of Cytochrome P450 2D6 (AID 891; active = well fitted curve in the direction sought with a large enough effect; an effect the other way counts as inactive or inconclusive; also: potency is read from the fitted curve at half-maximal effect; nearly all actives have a fitted effect of over 60% in size); conditions: recombinant CYP2D6, luciferin-ME EGE luminescence; series mostly up to 57.1 µM
Chain of Cytochrome P450 2D6 (Homo sapiens) (P10635 whole entry, looked up): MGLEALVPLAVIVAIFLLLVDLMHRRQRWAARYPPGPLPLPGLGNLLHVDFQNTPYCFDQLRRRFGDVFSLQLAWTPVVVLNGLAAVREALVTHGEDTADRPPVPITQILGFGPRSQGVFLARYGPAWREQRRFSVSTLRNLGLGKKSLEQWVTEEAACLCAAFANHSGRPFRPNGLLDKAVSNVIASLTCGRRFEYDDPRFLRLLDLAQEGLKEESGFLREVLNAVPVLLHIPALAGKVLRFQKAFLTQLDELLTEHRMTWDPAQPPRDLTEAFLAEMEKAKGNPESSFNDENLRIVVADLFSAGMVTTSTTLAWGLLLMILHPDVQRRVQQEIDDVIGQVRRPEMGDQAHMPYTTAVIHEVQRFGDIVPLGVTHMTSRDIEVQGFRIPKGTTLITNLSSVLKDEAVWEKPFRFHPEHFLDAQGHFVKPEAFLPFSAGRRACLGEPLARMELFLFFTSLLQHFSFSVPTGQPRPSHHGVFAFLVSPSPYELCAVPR
Summary of the method: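 Human CYP2D6 (5 nM) with 30 uM Luciferin-ME EGE (at Km) in 100 mM KPO4, compound preincubated 10 min, then NADPH regeneration system for 60 min at room temperature. Luciferin read by luminescence; normalized to 1.43 uM quinidine.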

[14] = target: Glucocorticoid receptor (Homo sapiens) (UniProt P04150); assay: GR-GFP Redistribution (AID 450;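 active = compounds whose dose series gives a full or clear partial fitted curve of increased nuclear translocation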; also: potency is read from the fitted curve at half-maximal effect); conditions: U2OS GR-GFP nuclear translocation, laser cytometry, 2 h
[15] = target: Cytochrome P450 3A4 (Homo sapiens) (UniProt P08684); assay: qHTS Assay for Inhibitors and Substrates of Cytochrome P450 3A4 (AID 884; active = well fitted curve in the direction sought with a large enough effect; an effect the other way counts as inactive or inconclusive; also: nearly all actives have a fitted effect of over 50% in size; also: potency is read from the fitted curve at half-maximal effect); conditions: recombinant CYP3A4, Luciferin-PPXE luminescence; series mostly up to 57.1 µM
Summary of the method: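 20 nM human CYP3A4 with 25 uM Luciferin-PPXE (at KM) in 200 mM KPO4, preincubated 10 min with compound; NADPH regeneration started a 60 min RT reaction. Luciferin detected by luminescence, normalized to 57 uM ketoconazole as full inhibition.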

[16] = target: Ubiquitin carboxyl-terminal hydrolase 1 (Homo sapiens) (UniProt O94782); assay: Inhibitors of USP1/UAF1: Pilot qHTS (AID 504865; active = well fitted curve in the direction sought with a large enough effect; an effect the other way counts as inactive or inconclusive;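 also: rhodamine fluorescence freed from ubiquitin-rhodamine substrate followed over time; top concentration of the series differs between compounds; % is scaled to controls: 0 for no effect and ±100 for the full control effect; nearly all actives have a fitted effect of over 35% in size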); conditions: purified USP1/UAF1, Ub-rhodamine cleavage fluorescence; series mostly up to 114 µM
Chain of Ubiquitin carboxyl-terminal hydrolase 1 (Homo sapiens) (O94782 whole entry, looked up): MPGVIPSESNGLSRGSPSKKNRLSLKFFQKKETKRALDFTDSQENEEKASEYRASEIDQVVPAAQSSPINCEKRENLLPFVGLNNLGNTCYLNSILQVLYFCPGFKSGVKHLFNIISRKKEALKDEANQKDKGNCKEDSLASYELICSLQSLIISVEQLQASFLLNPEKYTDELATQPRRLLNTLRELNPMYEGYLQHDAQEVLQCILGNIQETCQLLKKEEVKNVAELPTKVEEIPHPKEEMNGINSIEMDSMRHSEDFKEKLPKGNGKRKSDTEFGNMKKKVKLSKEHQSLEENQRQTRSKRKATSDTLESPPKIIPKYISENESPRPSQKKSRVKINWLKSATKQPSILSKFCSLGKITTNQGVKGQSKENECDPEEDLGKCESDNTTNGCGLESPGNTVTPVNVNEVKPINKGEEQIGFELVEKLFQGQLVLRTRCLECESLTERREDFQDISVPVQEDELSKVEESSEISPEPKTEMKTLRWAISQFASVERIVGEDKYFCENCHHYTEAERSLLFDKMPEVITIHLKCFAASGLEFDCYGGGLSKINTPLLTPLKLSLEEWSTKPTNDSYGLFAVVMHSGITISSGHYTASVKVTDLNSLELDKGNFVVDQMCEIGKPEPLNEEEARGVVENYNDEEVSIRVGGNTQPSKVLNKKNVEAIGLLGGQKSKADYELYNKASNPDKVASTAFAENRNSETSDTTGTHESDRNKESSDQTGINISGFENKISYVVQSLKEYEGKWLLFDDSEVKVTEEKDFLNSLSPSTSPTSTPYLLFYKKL
Summary of the method: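 Kinetic fluorescence assay: 1nM USP1/UAF1, 15 min compound preincubation, then 150nM Ub-Rho; 480/540 nm.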

[17] = measured here: cell count channel max response
[18] = measured here: lipid channel max response

SMILES	Potency [1]	Potency [2]	outcome [3]	activity change, negative = inhibition [4]	outcome [5]	Potency [6]	outcome [7]	activity change, negative = inhibition [8]	max response [8, 17] [%]	max response [8, 18] [%]	outcome [9]	Potency [10]	Potency [11]	Potency [12]	Potency [13]	Potency [14]	Potency [15]	Potency [16]
O=C(c1ccncc1)N1CCC[C@@]2(CCN(Cc3nccs3)C2)C1	> 20 µM (inactive)	> 11.4 µM (inactive)	inactive	5.07% (inactive)	inactive	> 46 µM (inactive)	inactive	3.49% (inactive)	8.75	15.4	inactive	–	–	–	–	–	–	–
O=C(c1csnn1)N1CCC[C@@]2(CCN(Cc3ccncc3)C2)C1	> 20 µM (inactive)	> 11.4 µM (inactive)	inactive	-2.7% (inactive)	inactive	> 46 µM (inactive)	inactive	4.95% (inactive)	21.7	28.5	inactive	inactive	–	–	–	–	–	–
CN1CCC2(CC1)CCN(C(=O)c1ccco1)CC2	> 20 µM (inactive)	> 11.4 µM (inactive)	inactive	-4.13% (inactive)	inactive	> 46 µM (inactive)	inactive	1.82% (inactive)	21.1	24.5	inactive	inactive	–	–	–	–	–	–
O=C(Nc1cccc(F)c1)N1CC[C@@]2(CCCN(C(=O)Oc3ccccc3)C2)C1	> 20 µM (inactive)	> 11.4 µM (inactive)	inactive	-6.58% (inactive)	inactive	> 46 µM (inactive)	inactive	7.1% (inactive)	6.61	19.8	inactive	–	15.8 µM (active)	inactive	–	–	–	–
CC(C)NC(=O)N1CCCC2(CCN(C(=O)Oc3ccccc3)CC2)C1	> 20 µM (inactive)	> 11.4 µM (inactive)	inactive	–	inactive	> 46 µM (inactive)	inactive	6.21% (inactive)	27.7	29.9	inactive	inactive	12.6 µM (active)	inactive	–	–	–	–
O=C(c1cnccn1)N1CCC2(CC1)CN(Cc1ccncc1)C2	–	> 11.4 µM (inactive)	inactive	-23.5% (inactive)	inactive	> 46 µM (inactive)	inactive	2.96% (inactive)	-1.92	3.49	inactive	inactive	–	–	–	–	–	–
c1cnc(N2CC[C@@]3(CCCNC3)C2)nc1	> 20 µM (inactive)	> 11.4 µM (inactive)	inactive	-23.9% (inactive)	inactive	> 46 µM (inactive)	inactive	6.19% (inactive)	20.5	29	inactive	–	25.1 µM (active)	inactive	7.94 µM (active)	–	–	–
Cc1ccccc1-c1cncnc1NCCc1cnc[nH]1	> 20 µM (inactive)	> 11.4 µM (inactive)	inactive	-8.8% (inactive)	inactive	> 46 µM (inactive)	inactive	6.91% (inactive)	9.82	17.7	inactive	–	5.01 µM (active)	inactive	–	> 46 µM (inactive)	0.631 µM (active)	inactive
CC(C)CN1CCC2(CC1)CCN(S(C)(=O)=O)CC2	> 20 µM (inactive)	> 11.4 µM (inactive)	inactive	6.76% (inactive)	–	> 46 µM (inactive)	inactive	-1.49% (inactive)	-15.1	-17.2	inactive	inactive	inactive	–	0.794 µM (active)	–	–	–
N#Cc1ccc(CN2CC3(CCNCC3)C2)cc1	–	> 11.4 µM (inactive)	inactive	-23.5% (inactive)	inactive	> 46 µM (inactive)	inactive	-3.34% (inactive)	-8.82	-10.3	inactive	inactive	–	–	–	–	–	–
O=C(Oc1ccccc1)N1CCC2(CCCN(Cc3ccccc3)C2)CC1	> 20 µM (inactive)	> 11.4 µM (inactive)	inactive	–	inactive	> 46 µM (inactive)	inactive	2.57% (inactive)	0.129	4.78	inactive	inactive	inactive	inactive	–	–	–	–
N#Cc1cccc(NC(=O)N2CC3(CCN(C(=O)Oc4ccccc4)CC3)C2)c1	–	> 11.4 µM (inactive)	inactive	17.6% (inactive)	inactive	> 46 µM (inactive)	inactive	1.56% (inactive)	-4.33	2.3	inactive	inactive	15.8 µM (active)	–	–	–	inactive	–
O=C(Oc1ccccc1)N1CCC2(CC1)CN(C(c1ccccc1)c1ccccc1)C2	> 20 µM (inactive)	> 11.4 µM (inactive)	inactive	-29.6% (inactive)	inactive	> 46 µM (inactive)	inactive	-5.67% (inactive)	-3.18	-5.43	inactive	inactive	inactive	6.31 µM (active)	7.94 µM (active)	–	–	–
